This is part of a sample that, as a whole, favours compounds with a hit. Of some 83,000 tested, about 20% had one in any assay.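 Single-concentration screen, 48 h exposure, 96-well plates. Endpoint: percent growth. Below 10 = active.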 Values without a mark were called inactive. Active and inactive are the calls of the source.
Legend:
Test in all cases: NCI-60 one-dose screen, 48 h (100 = growth as untreated, 0 = no growth, -100 = all killed)
Settings in all cases: 10 µM unless noted
SK-MEL-2 melanoma = test system: SK-MEL-2 melanoma
EKVX NSCLC = test system: EKVX NSCLC
SN12C renal = test system: SN12C renal
UO-31 renal = test system: UO-31 renal
TK-10 renal = test system: TK-10 renal
ACHN renal = test system: ACHN renal
CAKI-1 renal = test system: CAKI-1 renal
A498 renal = test system: A498 renal
CCRF-CEM leukemia = test system: CCRF-CEM leukemia
MOLT-4 leukemia = test system: MOLT-4 leukemia

Row | SMILES | growth (SK-MEL-2 melanoma) | growth (EKVX NSCLC) | growth (SN12C renal) | growth (UO-31 renal) | growth (TK-10 renal) | growth (ACHN renal) | growth (CAKI-1 renal) | growth (A498 renal) | growth (CCRF-CEM leukemia) | growth (MOLT-4 leukemia)
1 | COc1cc(-c2nc3sccn3c2-c2ccnc(NCCNS(=O)(=O)c3ccccc3)n2)ccc1F | 54.2% | 61.5% | 46.4% | 16.1% | 57% | 41.1% | 26.9% | 48.9% | 30.9% | 24.7%
2 | COc1ccc(CN2c3ccccc3Sc3ccccc32)cc1F | 39.8% | 34.4% | 45.2% | 45.6% | 47.4% | 41.8% | 54.4% | -1.48% (active) | 22.1% | 27.3%
3 | COC(CC(F)F)c1cn(S(=O)(=O)c2ccc(C)cc2)c2ccccc12 (stereo not given) | 41.3% | 48.3% | 43.3% | 33.8% | 59.3% | 51% | 37.4% | 42.3% | 11.1% | 22.3%
4 | O=C1c2c(c3c4ccccc4[nH]c3c3ccc4ccccc4c23)C(=O)N1CCN1CCNCC1 | 104% | 84.7% | 65.2% | 56.7% | 108% | -49.4% (active) | 63.3% | 61.2% | 0.375% (active) | -20.3% (active)
5 | CCCCCOC(=O)c1c(C)[nH]c(/C=C2\N=C(c3ccc[nH]3)C=C2OC)c1C | -71.2% (active) | 12.5% | 3.4% (active) | -69.6% (active) | 4.49% (active) | -72.3% (active) | -17.3% (active) | -21% (active) | -13.2% (active) | 9.58% (active)
6 | c1csc(-c2ccc(CNc3c4ccccc4nc4ccccc34)cc2)c1 | 80.8% | 59% | 63.2% | 27.9% | 65.1% | 58.6% | 35.5% | -2.45% (active) | 2.57% (active) | 1.96% (active)
7 | O=C(CN1C(=O)NC2NC(=O)NC21)N/N=C/c1ccccc1[N+](=O)[O-] (stereo not given) | 114% | 103% | 105% | 87.8% | 116% | 103% | 90.1% | 104% | 107% | 103%
8 | CCn1cc(C(=O)NNC(=S)Nc2ccc(C)cc2)c(=O)c2ccc(C)nc21 | 104% | 101% | 88.6% | 78.9% | 100% | 95.5% | 95.4% | 76.4% | 90.7% | 102%
9 | CC1(C)COB(OCC(C)(C)COB2OCC(C)(C)CO2)OC1 | 113% | 104% | 104% | 87.7% | 102% | 108% | 102% | 100% | 101% | 108%
10 | COc1ccc(Nc2nc(-c3cc(O)c(C)c(C)c3O)cs2)cc1 | 94.9% | 89.2% | 88.4% | 74.7% | 114% | 82.2% | 51.6% | 101% | 17.8% | 25.7%
11 | COc1ccc(C(C)=O)cc1S(=O)(=O)Nc1c(N)nc(SC)[nH]c1=O | 111% | 101% | 103% | 94.5% | 109% | 106% | 93.2% | 106% | 107% | 99.6%
12 | O=C(CN1CCOCC1)Nc1nc(-c2cc3ccccc3oc2=O)cs1 | 114% | 99% | 101% | 70.6% | 154% | 93.1% | 82.4% | 102% | 103% | 104%
13 | N=C(N)c1ccc(-c2ccc(-c3ccc(Cl)c(Cl)c3)s2)nc1 | 102% | 62.8% | 36.6% | 32.7% | 112% | -62.8% (active) | -60.1% (active) | 90.7% | -1.55% (active) | -26.3% (active)

— PubChem BioAssay (NCI)
